We go through 15 compounds from PubChem BioAssay.

Molecules are shown by their SMILES. For part of these data: Potency and affinity values are given separately. The source made the active and inactive calls.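 Rule for the calls, unless noted: active = fitted half-maximal concentration within the tested dose range, moderate curve steepness, a statistically real signal drop, and little compound fluorescence or tag-binding interference; inactive = the rest.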

Assay [1] concerns the target Cell division control protein 42 homolog (Homo sapiens) (UniProt P60953). Description: activated mutant Cdc42 GTP-binding inhibitors, dose response, biochemical, multiplex bead flow cytometry, Bodipy-FL-GTP (AID 1333).
The target is the same in assay [2]. Description: wildtype Cdc42 GTP-binding inhibitors, dose response, biochemical, multiplex bead flow cytometry, Bodipy-FL-GTP (AID 1334;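 active = fitted half-maximal concentration within the tested range, moderate curve steepness, significant signal drop, and little compound fluorescence or bead-linkage interference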). The settings on record: bead-based flow cytometry, Bodipy-FL-GTP binding to GST-Cdc42; at 100 µM (top of the series) unless noted.
The target in assay [3] is GTPase HRas (Homo sapiens) (UniProt P01112). Description: inhibitors of GTP binding to wildtype Ras, dose response, biochemical, multiplex bead flow cytometry (AID 1335;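 active = fitted half-maximal concentration within 10 nM to 100 µM, steepness 0.5 to 2, significant signal drop, low assay interference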). The settings on record: bead-based flow cytometry, Bodipy-GTP binding to GST-Ras; at 100 µM (top of the series) unless noted. On the technique in general: Flow cytometry measures light scatter and fluorescence of single cells or particles in a stream.
Sequence of GTPase HRas (Homo sapiens) (P01112 whole entry, looked up): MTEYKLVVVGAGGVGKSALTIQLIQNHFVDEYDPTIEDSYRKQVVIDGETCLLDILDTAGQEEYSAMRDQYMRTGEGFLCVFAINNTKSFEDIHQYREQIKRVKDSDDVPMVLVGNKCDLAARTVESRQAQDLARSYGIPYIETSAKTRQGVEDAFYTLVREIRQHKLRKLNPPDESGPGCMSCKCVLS

The subject of assay [4] is Ras-related protein Rab-7a (dog), GTP binding. Description: Rab7 GTP binding inhibitors, potency, dose response, biochemical, wildtype, multiplex bead flow cytometry (AID 1336; call rule not given here).
The target of assay [5] is Ras-related C3 botulinum toxin substrate 1 (Homo sapiens) (UniProt P63000). Description: wildtype Rac1 GTP binding inhibitors, dose response, biochemical, multiplex bead flow cytometry (AID 1340;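 active = dose curve with midpoint inside tested range, moderate steepness, plateau gap beyond fit error, low compound glow and bead-link interference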). The settings on record: GST-Rac1 beads, Bodipy-FL-GTP binding; at 100 µM (top of the series) unless noted.
Assay [6] addresses GTPase HRas (Homo sapiens) (UniProt P01112). Kind of assay: activated Ras mutant GTP binding inhibitors, dose response, biochemical, multiplex bead flow cytometry (AID 1341;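 active = dose-response curve with midpoint inside the tested range, moderate steepness, significant amplitude and little compound fluorescence or bead-attachment interference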;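 note: GST-tagged constitutively activated Ras mutant immobilized on beads and multiplexed with other GTPases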).

Sequence of Cell division control protein 42 homolog (Homo sapiens) (P60953 whole entry, looked up): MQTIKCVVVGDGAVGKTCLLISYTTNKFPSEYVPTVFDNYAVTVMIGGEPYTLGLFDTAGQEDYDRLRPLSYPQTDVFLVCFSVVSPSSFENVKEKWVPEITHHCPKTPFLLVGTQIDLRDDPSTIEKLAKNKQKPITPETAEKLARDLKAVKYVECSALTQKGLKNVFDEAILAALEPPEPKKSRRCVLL

For the compound `CCOc1cc(/C=C2\SC(=O)N=C2N)ccc1O`, the call in assay [1], in assay [4] and in assay [6] was inactive. Further, the fluorescence, percent of control (lower = inhibition) in assay [2] came to 40.7%. Also, the GTP binding, percent of control in assay [3] was 81%. Also, the GTP binding signal, raw median fluorescence (lower = inhibition) (MCF (arbitrary fluorescence units)) in assay [5] is 174.

With `c1ccc(CN2CCN(CCOCCOc3cccc4ccccc34)CC2)cc1`, the compound was classed as inactive in assay [1], in assay [4] and in assay [6]. In assay [2], this compound gave a fluorescence, percent of control (lower = inhibition) of 28.9%. The compound also gave a GTP binding, percent of control in assay [3] of 79%. The compound further gave a GTP binding signal, raw median fluorescence (lower = inhibition) (MCF (arbitrary fluorescence units)) in assay [5] of 234.

On to `O=[N+]([O-])c1cc(Cc2ccccc2)cc(C=Nc2ccc(N3CCOCC3)cc2)c1O`, for which the result in assay [1], in assay [4] and in assay [6] was inactive. Also, in assay [2], the fluorescence, percent of control (lower = inhibition) came out at 45.1%. For the same compound, the GTP binding, percent of control in assay [3] was 65.5%. The same compound showed a GTP binding signal, raw median fluorescence (lower = inhibition) (MCF (arbitrary fluorescence units)) in assay [5] of 0.

Take `Nc1[nH]n2c(=O)c3c(nc2c1N=Nc1ccccc1)CCCC3`: the call in assay [1], in assay [4] and in assay [6] was inactive. In assay [2], this compound displayed a fluorescence, percent of control (lower = inhibition) of 31%. In assay [3], this compound gave a GTP binding, percent of control of 41.6%. In assay [5], the GTP binding signal, raw median fluorescence (lower = inhibition) (MCF (arbitrary fluorescence units)) came out at 109.

For the compound `NC(=O)NOCc1ncc(C(F)(F)F)cc1Cl`, the compound was called inactive in assay [1], in assay [4] and in assay [6]. Also, the fluorescence, percent of control (lower = inhibition) in assay [2] amounted to 36.2%. In assay [3], the GTP binding, percent of control was 81.2%. The same compound had a GTP binding signal, raw median fluorescence (lower = inhibition) (MCF (arbitrary fluorescence units)) in assay [5] of 274.

Consider `COc1cc(NS(=O)(=O)c2ccc(Nc3nc(-c4ccccc4)cs3)cc2)nc(OC)n1`, for which the result in assay [1], in assay [4] and in assay [6] was inactive. This compound had a fluorescence, percent of control (lower = inhibition) in assay [2] of 40.7%. In assay [3], the GTP binding, percent of control was found to be 53.3%. For the same compound, the GTP binding signal, raw median fluorescence (lower = inhibition) (MCF (arbitrary fluorescence units)) in assay [5] is 138.

In the case of `Cc1cc(C(F)(F)F)c(C#N)c(SCC(=O)Nc2nc3ccccc3s2)n1`, the compound was classed as inactive in assay [1], in assay [4] and in assay [6]. This compound also showed a fluorescence, percent of control (lower = inhibition) in assay [2] of 89.9%. Besides, the GTP binding, percent of control in assay [3] amounted to 105%. In addition, the GTP binding signal, raw median fluorescence (lower = inhibition) (MCF (arbitrary fluorescence units)) in assay [5] came out at 188.

For the compound `Cc1nc(-c2ccccc2)sc1C(=O)NN`, the compound was called inactive in assay [1], in assay [4] and in assay [6]. Also, the fluorescence, percent of control (lower = inhibition) in assay [2] was 39.4%. This compound also came in with a GTP binding, percent of control in assay [3] of 82.3%. Also, in assay [5], the GTP binding signal, raw median fluorescence (lower = inhibition) (MCF (arbitrary fluorescence units)) was determined as 248.

Turning to `O=C(O)c1ccccc1OCc1ccccc1Br`, the compound was classed as inactive in assay [1], in assay [4] and in assay [6]. The fluorescence, percent of control (lower = inhibition) in assay [2] was determined as 84.6%. Further, the GTP binding, percent of control in assay [3] amounted to 98%. The compound further registered a GTP binding signal, raw median fluorescence (lower = inhibition) (MCF (arbitrary fluorescence units)) in assay [5] of 65.5.

As for `Cc1cccc(C)c1NC(=O)CSc1ccc([N+](=O)[O-])cn1`, the outcome in assay [1], in assay [4] and in assay [6] was inactive. The fluorescence, percent of control (lower = inhibition) in assay [2] turned out to be 85.9%. In assay [3], this compound gave a GTP binding, percent of control of 97.1%. In addition, the GTP binding signal, raw median fluorescence (lower = inhibition) (MCF (arbitrary fluorescence units)) in assay [5] came out at 246.

On to `Cc1cccc(CNCc2sc(C(=O)O)cc2C)c1`, for which the outcome in assay [1], in assay [4] and in assay [6] was inactive. Besides, in assay [2], the fluorescence, percent of control (lower = inhibition) was found to be 54.2%. The compound further had a GTP binding, percent of control in assay [3] of 77.2%. The compound also displayed a GTP binding signal, raw median fluorescence (lower = inhibition) (MCF (arbitrary fluorescence units)) in assay [5] of 31.9.

For the compound `COc1ccc(C)cc1NC(=O)COC(C)=O`, the call in assay [1], in assay [4] and in assay [6] was inactive. The fluorescence, percent of control (lower = inhibition) in assay [2] was 94.8%. This compound showed a GTP binding, percent of control in assay [3] of 180%. This compound also registered a GTP binding signal, raw median fluorescence (lower = inhibition) (MCF (arbitrary fluorescence units)) in assay [5] of 179.

Regarding `COc1cccc(OCc2c(C)cccc2C)c1C(=O)O`, the compound was called inactive in assay [1], in assay [4] and in assay [6]. Further, the fluorescence, percent of control (lower = inhibition) in assay [2] turned out to be 56.5%. For the same compound, in assay [3], the GTP binding, percent of control came out at 209%. Besides, the GTP binding signal, raw median fluorescence (lower = inhibition) (MCF (arbitrary fluorescence units)) in assay [5] was 52.5.

For `Cc1ccc(Nc2nc(N)c(C#N)c(CC#N)c2C#N)cc1`, the result in assay [1], in assay [4] and in assay [6] was inactive. In addition, the fluorescence, percent of control (lower = inhibition) in assay [2] is 36.6%. In assay [3], this compound returned a GTP binding, percent of control of 85.9%. Further, the GTP binding signal, raw median fluorescence (lower = inhibition) (MCF (arbitrary fluorescence units)) in assay [5] amounted to 224.

For `CS(=O)(=O)N1CCN(C(=O)C2c3ccccc3Oc3ccccc32)CC1`, the compound was classed as inactive in assay [1], in assay [4] and in assay [6]. Besides, the fluorescence, percent of control (lower = inhibition) in assay [2] was found to be 36.7%. This compound also displayed a GTP binding, percent of control in assay [3] of 78.7%. For the same compound, in assay [5], the GTP binding signal, raw median fluorescence (lower = inhibition) (MCF (arbitrary fluorescence units)) turned out to be 268.
